Compound activity: PubChem, National Center for Advancing Translational Sciences (NCATS)
Pf growth 96h = inhibits malaria parasite growth, 96 h; AID 504834; Potency, µM (highest dose often 28.7 µM), inactives show top-dose activity change, negative = inhibition, actives largely listed as inhibitors; hit rate 6.9% among 320,000; P. falciparum luciferase reporter growth, 96 h; further: on the % scale 0 is the no-effect control and ±100 the full control effect
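96 h incubation, 37 C, 5% CO2, of luciferase-reporter P. falciparum-infected RBCs (2% hematocrit, 0.05% parasitemia final) with test compounds; endpoint luminescence.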
Sm TGR inh = inhibitors of Schistosoma mansoni thioredoxin glutathione reductase. Q962Y6. purified TGR, DTNB reduction, TNB absorbance 405 nm. Potency, µM (doses to about 114 µM), inactives show top-dose activity change, negative = inhibition, actives largely listed as inhibitors. hit rate 3% among 360,000; further: on the % scale 0 is the no-effect control and ±100 the full control effect; nearly all actives have a fitted effect of over 60% in size
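First, TGR (20 nM dispensed) and NADPH were mixed with compound. Second, a 15 min room-temperature incubation followed. Third, further NADPH and then DTNB were added to start the reaction. Finally, TNB absorbance was monitored kinetically.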
Pf growth 48h = P. falciparum growth inhibition at 48 hours (one generation). hit rate 5.9% among 310,000. Potency, µM (series often up to 28.7 µM), for inactives: top-dose activity change, negative = inhibition, actives largely listed as inhibitors. P. falciparum luciferase growth in erythrocytes, 48 h. AID 504832; further: on the % scale 0 is the no-effect control and ±100 the full control effect
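Read-out is firefly luciferase luminescence from an integrated reporter in P. falciparum, so falling signal marks reduced parasite growth. Infected erythrocytes were at 2% hematocrit and 0.1% parasitemia (final) in Albumax-supplemented RPMI 1640.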
SARS PLP yeast = inhibitors of SARS-CoV papain-like protease in yeast; S. cerevisiae expressing SARS-CoV PLpro, growth rescue; hit rate 0.19% among 330,000; AID 485353; Potency, µM (doses to about 32.9 µM), for the others: at the top dose activity, positive = growth rescue, actives largely listed as activators; calls by dose curve; further: 0% is about no effect; nearly all actives have a fitted effect of over 55% in size
Active calls of the source: *; ? = inconclusive; · = no result given; [ ] = remark or other dose. Sampled rows, rich in hits. Any-hit rate of the full collection: about 12%. Unless noted, the call rests on the fitted dose curve; in most records, active means well fitted curve in the direction sought with a large enough effect; inconclusive means small, poorly fitted or top-dose-only effect, or another doubt; inactive means no such curve, though single readings can be large; an effect the other way counts as inactive or inconclusive. Potency means the concentration at half of the fitted maximal effect.

SMILES	Pf growth 96h	Sm TGR inh	Pf growth 48h	SARS PLP yeast
Nc1cccc(C(=O)OCC(=O)NC2CCCc3ccccc32)c1 (stereo unspecified)	19%	-2%	12µM*	2%
COc1ccc(O[C@H]2C=C[C@@H](c3ccccc3)O[C@@H]2CO/N=C(\C)CCN2CCc3nc(-c4ccccc4)c(-c4ccccc4)cc3C2)cc1	?	-13%	10µM*	3%
CCOC(=O)C1CCCCN1Cc1ccc(C(F)(F)F)cc1 (stereo unspecified)	9.3µM*	0%	·	9%
COc1ccccc1N1CCN(C(=O)c2ccc3c(Cl)c4c(nc3c2)CCCC4)CC1	12µM*	-10%	-3%	-68%
O=C(CSc1oc(-c2ccco2)nc1S(=O)(=O)c1ccc(Br)cc1)c1ccc(Cl)cc1	·	-13%	·	·
CC1CCN(C(=O)CSc2nc3ccccc3c(=O)n2Cc2ccc3c(c2)OCO3)CC1	·	-5%	?	-16%
Cc1cc(O)c(C(c2ccc(F)cc2)N2CCN(c3ccccc3)CC2)c(=O)n1Cc1ccco1 (stereo unspecified)	·	10µM*	·	·
CCc1ccc(-c2cc(C)no2)cc1S(=O)(=O)N1CCN(C(=O)c2ccco2)CC1	9.3µM*	45µM*	?	-2%
Cc1ccc2cc(CN(Cc3ccc4c(c3)OCO4)Cc3nnnn3Cc3ccco3)c(=O)[nH]c2c1C	?	?	8.3µM*	-2%
O=C(NNc1c2ccccc2nc2ccccc12)c1ccccc1O	10µM*	-6%	?	4%
O=C(NCC(c1ccc(Cl)cc1)N1CCCCC1)c1ccc(F)cc1 (stereo unspecified)	·	2%	·	·
CC(C)(C)[C@H]1C=C(C(=O)NCc2nc3ccccc3[nH]2)O[C@@H](OCCCCO)C1	10µM*	0%	?	-3%
CSc1ncc(C(=O)NCc2cccc(C)c2)c(-c2ccccc2)n1	·	1%	·	·
COc1ccccc1CNC(=O)CCSCc1cccc(Cl)c1	1.2µM*	-6%	3%	5%
COc1ccc(-c2cc(OC(=O)c3ccc(Cl)cc3)c3c(C)oc(C)c3c(=O)c2)cc1	·	40µM*	·	·
Cc1cc(C(=O)N2CCN(c3ccccc3)CC2)c2c(C)nn(-c3cccc(F)c3)c2n1	·	9%	·	·
Fc1cccc(Cl)c1CNCc1cccnc1	12µM*	48%	11%	9%
COc1ccc(OC)c(NC(=O)CC2SC(=Nc3ccc(F)cc3)N(CCC3=CCCCC3)C2=O)c1 (stereo unspecified)	4.1µM*	-8%	?	11%
CC(C)(C)OC(=O)C[C@H]1C/C=C\C[C@@H](CC(=O)N(CCO)Cc2ccccc2)C(=O)N[C@@H](Cc2ccccc2)COC1=O	·	·	·	-17%
COCCN1CN=C(Nc2nc(C)c3ccc(C)cc3n2)NC1	3%	1%	2.1µM*	-1%
CC(/C=N/n1cnnc1)=C\c1ccco1	2%	35µM*	?	7%
COc1ccc(CNc2nc(=S)[nH]c3cc(OC)c(OC)cc23)cc1	-20%	-17%	-30%	1%
CC[C@]12c3[nH]c4ccc(Cl)cc4c3CCN1C(=O)[C@@H](CC(=O)NCCC1=CCCCC1)C[C@@H]2C(=O)N1CCN(C(=O)c2ccco2)CC1	·	·	·	-13%
COc1ccc(-c2csc3ncnc(N4CCN(S(=O)(=O)c5cccc(C(F)(F)F)c5)CC4)c23)cc1	1%	7%	10µM*	-6%
O=C(CCSCc1ccccc1F)NCc1ccc(F)cc1	2.3µM*	1%	·	-1%
SMILES	Pf growth 96h	Sm TGR inh	Pf growth 48h	SARS PLP yeast
COc1ccc(CCNC2=CC(=O)N(c3ccc(F)cc3)C2=O)cc1	3.3µM*	-32%	1%	-1%
O=C(NC1CCCCC1)N1CCN(c2ccc([N+](=O)[O-])cc2)CC1	?	-1%	-14%	13%
CCN(c1ccccc1)S(=O)(=O)c1c(C)noc1C	8%	-29%	?	0%
COc1c(O)cc2c(c1O)[C@@H]1O[C@@H](CO)[C@@H](O)[C@@H](O)[C@@H]1OC2=O	-19%[12.8 µM]	·	-10%[12.8 µM]	·
COc1cc2c(cc1OC)C(c1ccc(Cl)cc1)N(c1cccc(C#N)c1)C(=O)C2 (stereo unspecified)	·	5%	·	·
CCOc1ccc(-c2cn3c(n2)sc2cc(C(=O)NCCc4ccc(OC)cc4OC)ccc23)cc1	·	-2%	·	·
O=C(OCC1CCCO1)c1ccc2c(c1)N(Cc1ccccc1F)C(=O)c1ccccc1S2(=O)=O (stereo unspecified)	·	11%	·	·
COc1ccc(S(=O)(=O)N(CC(=O)Nc2ccc(OC)cc2OC)c2ccc(Cl)cc2)cc1	·	9%	·	·
Cc1cccc(/N=C2/NC(=O)C(Cc3ccccc3)S2)n1 (stereo unspecified)	-14%	3%[57.1 µM]	33%	0%
CN(c1ccccc1)S(=O)(=O)c1cccc2ccccc12	-2%	9%	-9%	-4%
CCCCn1c(N)c(N(Cc2ccccc2OC)C(=O)c2sccc2C)c(=O)[nH]c1=O	-13%	-3%	-13%	2%
